From PubChem BioAssay (NCATS) come the findings set out here.

Structures are written as SMILES. Where “and” joins values, the source holds several entries; their conditions need not be identical. Equal values may be shown once. Records with an inconclusive call do not appear. Calls of active or inactive are those of the source. The call rests on the fitted dose curve.
Potency means the concentration at half of the fitted maximal effect.

This experiment is described as follows: Primary qHTS to identify inhibitors of SARS-CoV-2 cell entry (AID 1645846). Further: nearly all actives have a fitted effect of over 45% in size. To be noted: SARS-CoV-2 pseudovirus cell entry assay, luminescence; activity change, negative = inhibition: at 57.1 µM (top of the series) unless noted. An excerpt: Assay Provider: Wei Zheng, Ph.D.
National Center for Advancing Translational Sciences, National Institute of Health, Rockville, MD.
SARS-CoV-2 spike protein, within the viral envelope, mediates viral attachment and infection of host cells. The SARS-CoV-2 spike protein specifically binds to the host receptor ACE2 (Angiotensin-converting enzyme 2). This interaction promotes endocytosis of the viral particle, additional events lead to viral-host cell membrane fusion and release of the viral contents, allowing viral replication.
While SARS-CoV-2 requires BSL-3 facilities for live virus work, pseudotyped partices (PP) that incorporate SARS-CoV-2 spike proteins without replication elements could facilitate studies on viral entry mechanisms in a BSL-2 setting. This PP cell entry assay could also enable screening of small molecule compound libraries in BSL-2 setting to identify inhibitors of SARS-CoV-2 cell entry.
PROTOCOL TABLE (format as described by Inglese J, Shamu CE and Guy RK. 2007)
SEQUENCE No. (e.g., 1, 2, 3, etc.); […] (e.g., Cells, Incubation, Reagent, etc.); VALUE and DESCRIPTION.
1. Cells. Seed 1500 HEK293-ACE2 cells (Expi293F with stable expression of human ACE2) in 2 uL/well media (DMEM, 10% FBS, 1x L-glutamine, 1x Pen/Strep, 1 ug/ml puromycin) in white 1536-well assay plates (Greiner #782073).
2. Incubation. Incubate at 37C with 5% CO2 overnight (~16 h).
3. Compounds. Dispense 23 nL/well compounds in DMSO via pin transfer.
4. Incubation. Incubate for 1 hr at 37C 5% CO2.
5. Reagent. Dispense 2 uL/well of SARS-CoV-2-S pseudotyped particles. [a] PPs are produced with murine leukemia virus pseudotyping. [b] SARS-CoV-2-S is Wuhan-Hu-1 sequence (BEI #NR-52420) with C-terminal 19 amino acid truncation.
6. Centrifuge. […]
7. Incubation. Incubate at for 48 hr at 37C 5% CO2
8. Centrifuge. Remove supernatant with gentle centrifugation using a Blue Washer (BlueCat Bio).
9. Reagent. Dispense 4 uL/well of Bright-Glo Luciferase detection reagent (Promega #E2620).
10. Incubation. Incubate for 5 min at room temperature.
11. Detection. Read luminescence signal (Viewlux plate reader, PerkinElmer). Data was normalized with wells containing SARS-CoV-2-S PP as 100%, and wells containing bald PP (no fusion protein) as 0%.
A general note: qHTS replaces the single test concentration by a dilution series.
As for `CCCCN(CCCC)C(=O)CN1C[C@H](c2ccc3c(c2)OCO3)[C@@H](C(=O)O)[C@@H]1c1ccc(OC)cc1`, the activity change, negative = inhibition was -74.4%.

As for `CN(C(=O)/C=C/c1ccoc1)[C@@H]1CC[C@@]2(O)[C@H]3Cc4ccc(O)c5c4[C@@]2(CCN3CC2CC2)[C@H]1O5`, the Potency entry is “inactive”.

For `CCCCC(=O)O[C@]1(C(=O)COC(C)=O)CC[C@H]2[C@@H]3CCC4=CC(=O)C=C[C@]4(C)[C@H]3[C@@H](O)C[C@@]21C`, the activity change, negative = inhibition is -22.7%.

As for `Cc1cc2cc(Oc3ccnc(Nc4cccc(CS(=O)(=O)NCCN(C)C)c4)n3)ccc2[nH]1`, the Potency was 35.5 µM (active).

For `OCCOCCOCCO`, the Potency entry is “inactive”.

As for `C[C@H](Oc1cc(-c2cnn(C3CCNCC3)c2)cnc1N)c1c(Cl)ccc(F)c1Cl`, the Potency was 11.2 µM (active).

For the molecule `CCOC(=O)c1ccnc(CNCC(=O)N(CC)CCN(C)C)c1`, the activity change, negative = inhibition was -19.4%.

As for `Cc1ccc(NC(=O)c2ccc(CN3CCNCC3)cc2)cc1Nc1nccc(-c2cccnc2)n1`, the activity change, negative = inhibition is -27.5%.

For the molecule `O=C(NO)c1cnc(NC2(c3cccc(F)c3)CCCCC2)nc1`, the Potency is 28.2 µM (active).

Consider `CC(=O)N[C@H]1CSSC[C@@H](C(N)=O)NC(=O)[C@H](C(C)C)NC(=O)[C@H](C)NC(=O)[C@H](Cc2cnc[nH]2)NC1=O`, for which the Potency result was “inactive”.

As to `CCOC(=O)[C@H](CCc1ccccc1)N[C@H](C)C(=O)N1C2CCCCC2C[C@H]1C(=O)O` (stereo not given in full), the activity change, negative = inhibition was -29.8%.

For `Cc1cc(OCc2nnc(SC3CCCC3)n2-c2cccnc2)ccc1-c1ccc(S(C)(=O)=O)cc1`, the activity change, negative = inhibition is -22.4%.

For `CC#CC(=O)N1CC[C@@H](n2c(=O)n(-c3ccc(Oc4ccccc4)cc3)c3c(N)ncnc32)C1`, the activity change, negative = inhibition is -99%.

Regarding `CC1(C)CN(C(=O)c2ccc(-c3cccc4nc(NC(=O)C5CC5)nn34)cc2)C1`, the activity change, negative = inhibition was -61.8%.

With `CC(CCc1ccc(O)cc1)NCC(O)c1ccc(O)cc1` (stereo not given), the Potency result is “inactive”.

For the molecule `CNC[C@@H]1CC[C@@H](N)[C@@H](O[C@H]2[C@H](O)[C@@H](O[C@H]3OC[C@](C)(O)[C@H](NC)[C@H]3O)[C@H](N)C[C@@H]2N)O1`, the activity change, negative = inhibition was -15.6%.

`CCC[C@@H]1C[C@@H](C(=O)N[C@@H](C2O[C@H](SC)[C@H](O)[C@@H](O)[C@H]2O)[C@H](C)Cl)N(C)C1` (stereo not given in full): the Potency entry was “inactive”.

For the molecule `CC(O)C(CO)NC(=O)C1CSSCC(NC(=O)C(N)Cc2ccccc2)C(=O)NC(Cc2ccccc2)C(=O)NC(Cc2c[nH]c3ccccc23)C(=O)NC(CCCCN)C(=O)NC(C(C)O)C(=O)N1` (stereo not given), the activity change, negative = inhibition was -15.6% [at 27.1 µM].

Turning to `CC(C)n1c(/C=C/[C@H](O)C[C@H](O)CC(=O)O)c(-c2ccc(F)cc2)c2ccccc21`, the Potency result is “inactive”.

Regarding `Cn1cc(-c2ccc(F)c(C(F)(F)F)c2)nc1C1CCN(c2ncnc3[nH]ncc23)CC1`, the Potency result was “inactive”.

Turning to `C=CC(=O)Nc1cc(Nc2nccc(-c3cn(C)c4ccccc34)n2)c(OC)cc1N(C)CCN(C)C`, the Potency was 3.16 µM (active) and 8.91 µM (active).

For the molecule `CC(C)=CCC[C@](C)(O[C@@H]1O[C@H](CO[C@@H]2O[C@H](CO)[C@@H](O)[C@H](O)[C@H]2O)[C@@H](O)[C@H](O)[C@H]1O)[C@H]1CC[C@]2(C)[C@@H]1[C@H](O)C[C@@H]1[C@@]3(C)CC[C@H](O[C@@H]4O[C@H](CO)[C@@H](O)[C@H](O)[C@H]4O[C@@H]4O[C@H](CO)[C@@H](O)[C@H](O)[C@H]4O)C(C)(C)[C@@H]3CC[C@]12C`, the activity change, negative = inhibition is -3.97% [at 27.1 µM].

Take `NC(=O)c1nc(F)c[nH]c1=O`: the activity change, negative = inhibition is -11.1% and -27.4%.

Consider `O=C(O)c1cnn(-c2nc3cc(OC(F)(F)F)c(Cl)cc3[nH]2)c1`, for which the Potency result is “inactive”.

As to `CO[C@@H]1[C@@H](O)[C@H](O)[C@@H](n2c3c(Cl)cccc3c3c4c(c5c6cccc(Cl)c6[nH]c5c32)C(=O)NC4=O)O[C@H]1CO`, the Potency was 1 µM (active).

Consider `CC[C@@H](C(=O)O)[C@@H]1O[C@@H]([C@@H](C)[C@H](O)[C@H](C)C(=O)[C@H](CC)[C@H]2O[C@]3(C=C[C@@H](O)[C@]4(CC[C@@](C)([C@H]5CC[C@](O)(CC)[C@H](C)O5)O4)O3)[C@H](C)C[C@@H]2C)[C@@H](C)C[C@@H]1C`, for which the Potency was 0.708 µM (active).

Take `CN[C@@H]1[C@H](O[C@H]2[C@H](O[C@@H]3[C@@H](O)[C@H](O)[C@@H](N=C(N)N)[C@H](O)[C@H]3N=C(N)N)O[C@@H](C)[C@]2(O)C=O)O[C@@H](CO)[C@H](O)[C@H]1O`: the activity change, negative = inhibition is -18.7% [at 11.3 µM] and the Potency entry was “inactive”.

As to `CN=C(NC)NCc1ccccc1`, the activity change, negative = inhibition was -12.2%.

As for `CCCCC[C@H](O)/C=C/[C@H]1[C@H](O)CC(=O)[C@@H]1CCCCCCC(=O)O`, the activity change, negative = inhibition was -2.28%.

`CCN(CC)CCS(=O)(=O)[C@@H]1CCN2C(=O)c3coc(n3)CC(=O)C[C@H](O)/C=C(C)/C=C/CNC(=O)/C=C/[C@@H](C)[C@@H](C(C)C)OC(=O)[C@@H]12`: the activity change, negative = inhibition was -29%.

Regarding `C[C@H]1[C@H](O)[C@@H](C)/C=C/C=C/CC/C=C/C=C/C=C/C=C/C(OC2O[C@H](C)[C@@H](O)[C@H](N)[C@@H]2O)CC2O[C@](O)(CC(O)C(O)CCC(O)CC(O)CC(O)CC(=O)O[C@H]1C)CC(O)C2C(=O)O` (stereo not given in full), the activity change, negative = inhibition is -22.7%.

`CCOc1cc(/C=C2/C(=O)N(c3ccccc3)N=C2C)cc(Cl)c1OCC(=O)OC`: the activity change, negative = inhibition is -12.7%.

As to `CCNC(=O)Nc1ccc(-c2nc3c(c(N4CCOC[C@@H]4C)n2)CCN(C2COC2)C3)cc1`, the Potency is 10 µM (active).

On to `CO/N=C(\C(=O)N[C@@H]1C(=O)N2C(C(=O)O)=C(Cn3ccc(=N)n3CCO)CS[C@H]12)c1csc(N)n1`, for which the activity change, negative = inhibition was -19.1%.

As for `CC(C)(O)CC[C@@H](O)[C@](C)(O)[C@H]1CC[C@@]2(O)C3=CC(=O)[C@@H]4C[C@@H](O)[C@@H](O)C[C@]4(C)[C@H]3CC[C@]12C`, the activity change, negative = inhibition was -22.8%.

On to `O=C(NNc1ccccc1)c1ccncc1`, for which the activity change, negative = inhibition was -19.4%.

Consider `O=C(Nc1ccnc(NC(=O)C2CC2)c1)c1c(Cl)cccc1Cl`, for which the activity change, negative = inhibition is -97%.

For the molecule `O=C1Cc2cc(C(=O)NC3C[C@H]4CC[C@@H](C3)N4S(=O)(=O)CC3CCN(CCCC(F)(F)F)CC3)c(Cl)cc2N1` (stereo not given in full), the activity change, negative = inhibition was -20.5%.

Turning to `CC(=NNC(=O)c1cccc(S(=O)(=O)N2CCOCC2)c1)c1cc(Cl)ccc1O`, the activity change, negative = inhibition was -7.45%.
